# Source: PubChem
# TRAIL sens C8: sensitizes caspase-8 expressing cells to TRAIL. 360,000 compounds, 1% hits. inhibition (viability loss, TRAIL sensitization), % at 10 µM. NB7+C8 cells + TRAIL, ATPlite viability luminescence. AID 624354;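 active = compounds causing at least 50% loss of cell viability in the single-dose screen, relative to plate controls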
# SENP7 block: inhibitors of human SENP7 protease; Q9BQF6; recombinant SENP7, Z-RLRGG-aminoluciferin luminescence, 40 min; inhibition, % at 5 µM; 330,000 compounds, 1.5% hits;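 active = inhibition above about 50% at the single test dose, limit read from the data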;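 note: plate controls were DMSO with enzyme for no effect and no enzyme buffer wells for full effect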
# Target sequence (Q9BQF6 706-1050 limits assumed): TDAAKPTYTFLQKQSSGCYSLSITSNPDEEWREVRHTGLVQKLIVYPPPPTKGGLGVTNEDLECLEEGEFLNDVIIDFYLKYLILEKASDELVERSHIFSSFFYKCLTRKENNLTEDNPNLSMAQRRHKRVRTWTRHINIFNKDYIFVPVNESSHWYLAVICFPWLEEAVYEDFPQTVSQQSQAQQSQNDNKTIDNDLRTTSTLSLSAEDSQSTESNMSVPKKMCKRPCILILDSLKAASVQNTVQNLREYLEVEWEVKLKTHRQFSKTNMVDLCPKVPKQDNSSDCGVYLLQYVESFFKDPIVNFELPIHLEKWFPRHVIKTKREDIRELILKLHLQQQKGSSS
# SENP8 block-1: SENP8 (human) protease inhibition; Q96LD8; recombinant SENP8, Nedd8 substrate fluorescence; inhibition, % at 20 µM; 360,000 compounds, 0.64% hits; AID 602440; in the data active = inhibition mostly above about 40%, no sharp cut-off; inactive = mostly below about 27%
# Target sequence (Q96LD8 whole entry, looked up): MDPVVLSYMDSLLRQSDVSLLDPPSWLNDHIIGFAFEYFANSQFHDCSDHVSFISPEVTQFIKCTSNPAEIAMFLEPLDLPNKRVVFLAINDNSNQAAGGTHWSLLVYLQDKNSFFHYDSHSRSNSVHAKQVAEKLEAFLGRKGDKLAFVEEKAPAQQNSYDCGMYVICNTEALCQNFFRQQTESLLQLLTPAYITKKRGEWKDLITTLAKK
# PPC-1+TRAIL kill: kills PPC-1 cancer cells in the presence of TRAIL; PPC-1 cells + TRAIL, ATPLite viability luminescence; 220,000 compounds, 0.41% hits; AID 1443; cell killing (% activity), % at 4 µM or 5 µM;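 active = cell killing above 50% in the first pass at 4 µM, then a duplicate retest at 5 µM averaging 50% or more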;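 note: plate controls were cells with TRAIL plus DMSO for no effect and medium-only wells lacking cells for full effect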
# SENP6 block: inhibitors of human SENP6 protease; Q9GZR1; Recombinant SENP6 catalytic domain, aminoluciferin luminescence; inhibition, % at 10 µM; 330,000 compounds, 1.8% hits; AID 2599;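 active = inhibition above about 50% at the single tested dose, limit read from the data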;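 note: plate controls were DMSO wells with enzyme for no effect and DMSO wells lacking enzyme for full effect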
# SENP8 block-2: SENP8 protease inhibition | Q96LD8 | purified SENP8, Z-RLRGG-aminoluciferin cleavage, luminescence | inhibition, % at 10 µM | 330,000 compounds, 1.2% hits | AID 2540; in the data active = inhibition above about 50%
# Numbers without * were called inactive; i = inactive; . = not tested or not shown; ! = not active in a repeat. Only some compounds are listed: those with a hit (about 3% of all), similar ones and a draw of the others.
SMILES,TRAIL sens C8,SENP7 block,SENP8 block-1,PPC-1+TRAIL kill,SENP6 block,SENP8 block-2
FC(F)Oc1ccccc1/C=N/Nc1nc2ccccc2o1,7.8,-9.3,-39.4,.,-8.5,-14.8
CCCCN1C(=O)/C(=C/C=C2/CC(C)(C)CN2C)SC1=S,10.0,5.2,46.5*,7.9,6.4,-0.9
O=C(C[n+]1ccccc1)N/N=C/c1ccccc1[N+](=O)[O-],-2.1,-6.0,13.3,-11.5,-17.1,-10.0
COc1cccc(-n2c(SCC(=O)N3CCCCC3)nc3c([nH]c4ccccc43)c2=O)c1,53.7*,-8.0,-67.3,4.0,-7.1,20.7
CS/C(N)=N/N=C/c1ccc2c(c1)OCO2,19.9,50.3*,6.9,11.8,25.1,20.2
CC(=O)NC(c1ccc(C)cc1)c1cc([N+](=O)[O-])c2cccnc2c1O (centres undefined),40.5,7.8,41.9*,0.1,16.9,6.1
Brc1cc2c(cc1C1Nc3ccccc3C3C=CCC31)OCO2 (centres undefined),1.1,-6.7,40.1*,-12.6,-15.7,-6.6
CCCn1c(-c2ccc(OC)cc2)nc2ccccc21,11.1,1.9,-4.6,10.8,-22.1,-7.8
O=C(CCN1C(=O)/C(=C/c2ccccc2)SC1=S)NC1CCS(=O)(=O)C1 (centres undefined),19.2,-3.1,12.0,.,16.5,15.5
O=C1c2cccc3cc([N+](=O)[O-])cc(c23)C(=O)N1CCN1CCCC1,59.2*,9.6,30.3,25.3,11.2,3.9
CCOc1cc(C(=O)O/N=C(\N)c2ccccn2)cc(OCC)c1OCC,61.1*,-8.1,5.5,.,1.1,-2.7
COc1ccc(CN(CCC(c2ccccc2)c2ccc(OC(C)C)cc2)C(=O)CCl)cc1OC (centres undefined),96.4*,-3.2,4.1,3.9,17.8,1.7
CCN1/C(=C/c2cccc[n+]2C)Sc2ccc(OC)cc21,54.0*,4.3,31.5,.,-0.2,-5.8
COc1cccc(Oc2nc(-c3ccncc3)nc3ccccc23)c1,2.8,0.7,27.1,12.0,-12.8,-0.6
COc1cc(CNCc2ccc(Br)cc2)cc(OC)c1,-11.4,1.0,13.7,.,-13.4,1.2
Cc1ccc(NC(=O)CNC(=O)CN2C(=O)c3ccccc3C2=O)cc1,-2.8,.,4.5,.,.,.
COc1cccc(/C=C2\SC(=S)N(CCCC(=O)N3CCCCC3)C2=O)c1,32.2,-4.5,25.5*,.,28.8,2.3
CCN(CC)c1ccc(NC(=O)CSc2ccsc2[N+](=O)[O-])c(C)c1,-9.6,6.1,45.6*,-3.1,6.7,3.4
Cc1ccc2oc(-c3ccccc3)c(C(=O)O)c(=O)c2c1,57.4*,8.9,11.8,28.5,12.0,-7.8
CC(C)(C)/C(O)=C/c1nc2ccccc2[nH]c1=O,-1.8,-4.4,-14.5,-19.5,-7.3,3.9
Cc1cccnc1NC(=S)NC(=O)c1cccs1,69.1*,6.1,-0.5,29.3,18.2,-3.6
COc1ccc(C(O)c2nc(-c3cccc(O)c3)cs2)cc1 (centres undefined),-1.0,.,14.4,.,.,.
CN1CCN(Cc2nc3ccccc3c(=O)n2Cc2nc(-c3ccc4ccccc4c3)cs2)CC1,77.2*!,.,6.7,-3.1,.,.
CCN(c1ccccc1)S(=O)(=O)c1ccc(OC)c(NC(=O)c2cc(F)c(F)c(F)c2F)c1,55.5*,13.7,3.3,.,-2.3,1.7
CC(C)[C@H]1C(=O)Nc2ccccc2N1C(=O)N[C@@H](Cc1ccccc1)C(=O)N[C@H](Cc1ccccc1)C(=O)O,2.8,3.0,28.6,.,-13.8,-2.4
SMILES,TRAIL sens C8,SENP7 block,SENP8 block-1,PPC-1+TRAIL kill,SENP6 block,SENP8 block-2
O=C(Nc1ccc2nc3n(c(=O)c2c1)CCCCC3)c1cc([N+](=O)[O-])ccc1F,42.1,1.2,11.5,.,1.1,-3.8
COc1ccc(CCNC(=O)Nc2cccs2)c(OC)c1,-9.0,-3.2,8.2,.,-4.5,-7.1
O=C(OC1CC2CC1[C@H]1CCCCN1C2=O)N1CCN(S(=O)(=O)c2ccccc2)CC1 (some centres undefined),-17.4,.,3.3,.,.,.
O=C(O)CCn1c(SCCOc2ccccc2)nc2ccccc21,9.8,3.0,17.3,.,2.6,-4.9
O=C(O)c1c(-c2ccccc2)oc2ccc(O)cc12,-20.1,-5.7,-311.3,.,-8.3,-1.9
CN(C)c1ccc2nc3ccc(=[N+](C)C)cc-3sc2c1,55.5*,16.2,65.6*,67.2*,32.2,34.4
NC1=NC[C@@H](CC2CCCCC2)N1CCc1cc(C(F)(F)F)cc(C(F)(F)F)c1,93.3*,-5.4,3.6,.,-42.2,-4.9
COc1nccnc1NS(=O)(=O)c1ccc(N=Cc2c(C)[nH]n(-c3ccc(Cl)cc3)c2=O)cc1,.,-4.2,.,6.9,3.5,-2.7
CC1CC(C)(C)CC2(C1)NC(=O)N(CC(=O)NC1CCCc3ccccc31)C2=O (centres undefined),-4.3,12.8,12.5,1.0,3.9,1.2
C/C(=N/NC(=O)c1cc2ccccc2cc1O)c1ccco1,55.3*,46.7,-74.3,.,73.8*,52.5*
O=C(Nc1ncc([N+](=O)[O-])s1)c1ccc2c(c1)OCO2,67.5*,102.3*,19.3,.,95.6*,97.1*
Cc1ccccc1-n1c(C)cc(/C=C(\C#N)C(=O)NCC2CCCO2)c1C (centres undefined),25.2,7.7,-103.5,54.6*,9.9,6.6
COC(=O)c1ccc2nc(C3CCCCC3)c(Cc3cccc(Cl)c3)n2c1,5.3,.,-140.0,.,.,.
COc1ccc(S(=O)(=O)N2CCCCC2)cc1NC(=O)CCNC(=O)c1ccco1,-15.4,0.1,-0.5,.,-9.7,-8.4
O=C(NC1CC1)C1CCN(S(=O)(=O)c2ccc(Cl)c([N+](=O)[O-])c2)CC1,64.1*,9.1,6.6,.,-14.5,-1.7
O=C(COc1ccccc1F)N/N=C1\CCCc2ccccc21,1.3,38.8,11.6,18.3,56.8*,37.4
O=C(O)c1ccc2nc(CO)[nH]c2c1,-14.9,8.9,4.7,-7.1,0.5,3.7
CN(C)c1ccc(C=O)c(Oc2ccccc2)c1,-11.1,.,-4.9,.,.,.
O=C(O)c1ccc(CSC2CCCCC2)cc1,-15.9,7.0,16.1,.,58.4*,50.9*
CC(C)C(=O)Nc1nc2cc3c(cc2s1)OCCO3,29.6,26.9,21.5,28.8,33.1,-0.6
COc1ccc2oc(C(=O)OC(C)C(=O)NC3(C#N)CCCCC3)c(C)c2c1 (centres undefined),-1.6,-0.4,-477.2,.,-8.1,14.1
COc1cccc(CCc2nnc(CCC(=O)NC(C)c3c(C)nn(C)c3C)o2)c1 (centres undefined),-2.2,9.6,1.2,18.9,12.1,1.1
Nc1nc(N)c2cc(Sc3ccc4ccccc4c3)ccc2n1,72.7*,-3.8,-399.0,33.8,-3.9,-6.0
O=C(Nc1ccc2nc3n(c(=O)c2c1)CCCCC3)c1c(F)ccc([N+](=O)[O-])c1F,68.2*,-1.7,15.2,.,6.5,-2.5
O=C(O)c1ccc2ncsc2c1,1.7,3.2,30.6,11.1,-14.7,2.5
